From PubChem BioAssay (NCI)
This is part of a sample that, as a whole, favours compounds with a hit. Of some 83,000 tested, about 20% had one in any assay.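 How to read the values: 0–100, growth inhibition (40 = 60% inhibited); 0, no net growth; -100 to 0, cell death (-40 = 40% of starting cells died; -100 = all dead).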 Unmarked numbers belong to inactive results. Calls of active or inactive are those of the source.

Test system: HOP-62 NSCLC
Assay: NCI-60 one-dose screen, 48 h (100 = growth as untreated, 0 = no growth, -100 = all killed)
Settings: 10 µM unless noted
Experimental: Growth inhibition of the HOP-62 human Non-Small Cell Lung tumor cell line is measured as a screen for anti-cancer activity. Cells are grown in 96 well plates and exposed to the test compound for 48 hours. Compounds are tested at a single concentration, which is 10^-5 M for most compounds. The reported endpoint is percent growth (GI% or GIPRCNT), where numbers from 0 - 100% represent growth inhibition, and numbers from -100% - 0 represent cell death. For example, a value of 40 represents 60% growth inhibition. A value of 0 means no net growth occurred over the course of the experiment. A value of -40 indicates 40% of cells at the beginning of the experiment died by the end of the experiment. A value of -100 means all cells are dead at the end of the experiment.
NCI-60 Human Tumor Cell Lines Screen was performed using the standard one-dose NCI protocol, which is described in more detail at https://dtp.cancer.gov/discovery_development/nci-60/default.htm.
Compounds with GIPRCNT values below 10 were considered active. Activity score was based on GIPRCNT using the following formula: […]
Score is 0 for GIPRCNT values of 100 or above, 50 for GIPRCNT values of 0, and 100 for GIPRCNT values of -100.

Row | SMILES | growth
1 | CNC(=O)c1cc(Oc2ccc(CC(=O)Nc3cc(C(C)(C)C)cn3C)cc2)ccn1 | 56%
2 | COc1ccccc1CNC(=O)C1c2ccccc2C(=O)N(CC(C)C)C1c1cccs1 (stereo not given) | 62.6%
3 | O=Cc1cc2ccccc2nc1Nc1nccs1 | 62.2%
4 | Clc1ccc(Oc2ccc(Nc3ncnc4onc(-c5ccccc5)c34)cc2)c(Cl)c1 | 104%
5 | CSc1nc2c(c(=O)n1C)N=C1c3ccccc3C(=O)C1C(c1ccccc1)N2 (stereo not given) | 76.9%
6 | COc1ccc(-c2cn[nH]c2-c2cc(OC)c(OC)c(OC)c2)cc1OCc1ccccc1 | 27.7%
7 | O=C1N=c2ccccc2=C1c1sc(=Nc2ccccc2)n(Nc2ccccc2)c1O | 100%
8 | CC[C@H](C)[C@@H](C(=O)OC)n1cc(CNC(=O)[C@@H](Cc2ccccc2)NC(=O)OCc2ccccc2)nn1 | 103%
9 | COc1ccc(-c2nnc(COc3ccc(C(=O)/C=C/c4ccco4)cc3)o2)cc1 | 75.8%
10 | Cc1cc2c(c(C)c1Cl)C(=O)/C(=C/c1cccc([N+](=O)[O-])c1)O2 | 107%
11 | COc1cccc(/C=C/C(=O)c2c(C)nc3ccccc3c2/C=C/c2ccccc2)c1OC | 55.2%
12 | COC(=O)c1c2c(c(C)[n+]([O-])c1C)C(=O)C(NCc1ccc(F)c(F)c1)=CC2=O | 33.1%
13 | OC(CNC1CCCCC1)Cn1c2ccc(I)cc2c2cc(I)ccc21 (stereo not given) | 74.4%
14 | COC(=O)/C(CCC=C(C)C)=C1\[C@@H](OC(C)=O)C[C@@]2(C)[C@H]1CC(=O)N[C@H]1[C@@]3(C)CCNC(=O)[C@@H](C)[C@@H]3CC[C@@]12C | 106%
15 | NC(CCl)=NCCC[C@H](N)C(=O)O | 126%
16 | Cc1cccc(NC(=O)c2sc3nc4c(cc3c2N)CCCC4)c1C | 26.4%
17 | O=C(NN1C(=O)CSC1c1ccc(Cl)cc1)c1[nH]c2ccc(F)cc2c1-c1ccccc1 (stereo not given) | 78.1%
18 | Nc1nc(Nc2cccc(F)c2)nc2ccccc12 | 65.7%
19 | CC(C)(C)c1ccc(C2CC(=O)C3=C(C2)Nc2ccccc2N(C(=O)c2ccccc2Cl)C3c2ccc(F)cc2)cc1 (stereo not given) | 25.3%
20 | NC1C(N)C(N)C1N (stereo not given) | 104%

Row | SMILES | growth
21 | COc1cc(C(=O)Nc2ccc(-c3nc4ccccc4[nH]3)cc2)cc(OC)c1OC | 42.5%
22 | COc1cc(/C=C/C(=O)c2ccc(Cl)cc2)cc(CN2CCCCC2)c1O | 94.7%
23 | CCC1=C[C@@H]2CN(C1)Cc1c([nH]c3ccccc13)[C@@](C(=O)OC)(c1cc3c(cc1OC)N(C)[C@H]1[C@@](O)(C(=O)OC)[C@H](OC(C)=O)[C@]4(CC)[C@@H]5C[C@@H]5CN5CC[C@]31[C@@H]54)C2 | 17.4%
24 | Cn1c(=O)n(C)c2cc(CNCCNc3ccnc4cc(Cl)ccc34)ccc21 | 78.1%
25 | CCn1c(Cc2ccccc2Nc2c(Cl)cccc2Cl)nnc1SCC(=O)NN1C(=O)/C(=C/c2cccc(OC)c2OC)SC1=S | 98.6%
26 | COc1cc(-c2c3c(c(Br)n2Cc2ccccc2)-c2nc(N)sc2CC3)cc(OC)c1OC | 88.5%
27 | COc1ccc(Nc2nc(N/N=C/c3ccc(O)cc3)nc(Nc3ccc([N+](=O)[O-])cc3)n2)cc1 | 107%
28 | CCOC(=O)C1=C(C)c2ccc(OC)c(OC)c2C1 | 88.5%
29 | c1ccc2c(c1)oc1cc3sccc3nc12 | 89.5%
30 | O=c1oc2ccc(Cl)cc2c(=O)n1-c1ccc(F)cc1F | 4.11% (active)
31 | COc1ccc(/C(C#N)=C/c2nc3c(N4CCOCC4)nc(Cl)nc3n2C)cc1OC | 25.3%
32 | COc1cc(NC(=O)CCSc2nc3ccccc3c(=O)n2CCc2ccccn2)cc(OC)c1OC | 85.7%
33 | COc1ccc(-c2c(-c3ccc(OC)c(O)c3)cnc3ncnn23)cc1 | 111%
34 | CCOC(=O)c1cc2c(n1Cc1ccccc1OC)-c1oncc1CCC2 | 45.3%
35 | O=c1c(-c2nc3ccccc3[nH]2)cc2ccccc2n1Cc1cn(Cc2ccc(F)cc2)nn1 | 21.4%
36 | COC(=O)C1(C)COP(=O)(Nc2ccc(OC)cc2)OC1 (stereo not given) | 107%
37 | CN(C)/C=C1\SC(=Nc2ccc(Cl)cc2)NC1=O | 114%
38 | COc1ccc(C2=C(c3cccc(OC)c3)C(=O)c3ccc(C)nc3C2=O)cc1 | 34.4%
39 | O=C(CSc1ccc2nnc(-c3cccc(F)c3)n2n1)Nc1ccc2c(c1)OCO2 | 81.4%
40 | COc1cccc2c1C=C1CCCCC3=Cc4c(OC)cccc4OC13O2 | 56.8%
